# Results from PubChem BioAssay AID836 (Columbia University Molecular Screening Center, 2007).
# Out of some 91,000 compounds screened, about 160 (0.18%) were called active. Shown is part of a subset that was picked to be rich in actives. A number with no mark means an inactive call.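 The calls were made as follows: active = inhibition above the batch mean plus 3 SD and confirmed as a hit by visual image inspection (cut at about 30% in these data, passing the limit was not always enough); inconclusive = above the inhibition threshold but rejected on visual inspection; inactive = the rest.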
# Test: modifiers of F-actin cytoskeleton organization, primary screen, imaging, HUVEC, phalloidin staining, high-content imaging (AID 836)
# Conditions: HUVEC TNFa F-actin phalloidin imaging, at 2 µM, hits give high values
row,SMILES,inhibition
1,CC1CCc2c(c3ccccc3[nH]c2=O)O1 (stereo unspecified),3%
2,CCNC(=S)Nc1cccc(Cl)c1C,11.2%
3,Cc1cccc(C)c1NC(=O)c1ccc(CN2CCc3ccccc3C2)cc1,-19.9%
4,COc1ccccc1NC(=O)c1ccc2nc(N3C(=O)CCC3=O)sc2c1,19.2%
5,COc1ccc(/C=N/Nc2nc3ccccc3c(=O)[nH]2)cc1,0.1%
6,O=C(c1ccccc1)c1cc(-c2ccccn2)c(N2CCOCC2)s1,-8.8%
7,CCCCOC(=O)NCN1C(=O)C2C3C=CC(C3)C2C1=O (stereo unspecified),11.5%
8,Cn1c2ccccc2n2c(=O)c(=O)n(CC(=O)c3ccc(F)cc3)nc12,-17.3%
9,c1ccc(C2CCC(N3CCC(N4CCCCC4)CC3)CC2)cc1 (stereo unspecified),26.6%
10,Cc1nn(Cc2ccccc2Cl)c(C)c1NC(=O)Cn1nc([N+](=O)[O-])c(Cl)c1C,-13.3%
11,O=C(CNC(=O)c1cc2c(s1)CCC2)Nc1ccccc1Br,9.1%
12,O=C1COc2ccc(NC(=O)N3CCN(c4ccc(F)cc4)CC3)cc2N1,-1.9%
13,Cc1occc1C(=O)NNC(=S)NCC(C)C,-20.3%
14,CCCn1nnnc1NC(=O)COc1ccc(Cl)cc1C,0.8%
15,Cc1nc(NC2=NC(C(=O)Nc3ccc(Cl)cc3)CC(=O)N2)nc2ccccc12 (stereo unspecified),7.9%
16,COCCCn1c(SCc2cccc(OC)c2)nc2cc(OC)c(OC)cc2c1=N,3.7%
17,c1ccc2c(CSCc3nc4ccccc4[nH]3)cccc2c1,-12.1%
18,CC(CNc1ccc([N+](=O)[O-])cc1)NC(=O)c1ccccc1Br (stereo unspecified),-6.1%
19,COc1ccc(C(=O)c2c(C)oc3cc([N+](=O)[O-])c(O)c([N+](=O)[O-])c23)cc1,3.1%
20,Cc1ccccc1NC(=O)c1ccccc1NS(=O)(=O)c1cccc2cccnc12,-7.4%
21,O=C(Nc1ccccc1)O/N=C1\CCCCC1c1ccc([N+](=O)[O-])cc1[N+](=O)[O-] (stereo unspecified),-8.4%
22,O=C(NC1CCc2ccccc21)C12CN(Cc3ccccc3)CC1C(c1cccc([N+](=O)[O-])c1)=NO2 (stereo unspecified),11.9%
23,Cn1c2c(c(=O)n(C)c1=O)[C@@H]1c3c(ccc4ccccc34)OC[C@@H]1CO2,8.1%
24,COc1cc(C2C(C(=O)OCCC#N)=C(C)NC3=C2S(=O)(=O)c2ccccc23)cc(OC)c1OC (stereo unspecified),-21.9%

row,SMILES,inhibition
1,O=C(CSc1ccccc1)Nc1ccc(NC(=O)c2ccco2)cc1,20.5%
2,Cc1ccc(N2CCN(C3=NC(=O)/C(=C\c4cccs4)S3)CC2)cc1,24.1%
3,CC(C)(C)Cc1nnc(NC(=O)c2cc(-c3ccccc3)nc3ccccc23)s1,15.7%
4,C=CCn1c(SCC(=O)c2c(N)n(C)c(=O)n(C)c2=O)nc2sc(CC)cc2c1=O,2%
5,CCC(=O)NC(NCC1CCCO1)C(Cl)(Cl)Cl (stereo unspecified),-23.7%
6,O=C(CCCN1C(=O)c2cccc3cccc(c23)C1=O)N1CCN(Cc2ccc3c(c2)OCO3)CC1,21%
7,CCOC(=O)C1=C(CN2CCc3ccccc32)NC(=O)NC1c1cc(C)ccc1C (stereo unspecified),-13.1%
8,CCOC(=O)CC(=O)CSc1nc(-c2ccccc2)cc(-c2ccc(Cl)cc2)c1C#N,-2.9%
9,Cc1c(CCO)c(=O)[nH]n1C(=O)c1c(F)cccc1F,14.6%
10,O=C(/C=C/Nc1ccccc1OC(F)(F)F)C(F)(F)F,6.2%
11,CC(C)c1ccc(NC(=O)CCN2C(=O)c3ccc([N+](=O)[O-])cc3C2=O)cc1,-2%
12,COCCN1C(=O)c2oc3c(C)cc(C)cc3c(=O)c2C1c1cccc(O)c1 (stereo unspecified),53.6% (active)
13,CCCSc1nsc(N)n1,8.5%
14,Cc1[nH]c2ccccc2c1C(=O)COC(=O)C(C)C,-13%
15,CN(C)Cc1ccccc1C1(O)c2ccccc2CSc2ccccc21 (stereo unspecified),-10.2%
16,CC(C(=O)Nc1ccc(F)c(F)c1F)N1CCCCCC1 (stereo unspecified),9.4%
17,CC1=NN(C(=O)Cc2ccc(C)cc2)C(O)(c2cccnc2)C1 (stereo unspecified),5.3%
18,COC(=O)Nc1sc2nc(C)cc(C)c2c1-n1cccc1,-0.5%
19,O=C(CSc1ccc(/C=N/NC(=O)c2cccc(F)c2)o1)Nc1ccccc1,1.1%
20,COCCCNC(NC(=O)c1ccc(C)cc1)C(Cl)(Cl)Cl (stereo unspecified),-4.7%
21,COc1cc(/C=N/O)cc(Br)c1OCc1cccc(Cl)c1,-41.4%
22,CCCCOC(=O)Nc1sc2nc(C)cc(C)c2c1-n1cccc1,14.1%
23,CC(C)NC(=O)NC(=O)COC(=O)c1ccc(NC(=O)CC#N)cc1,2%
24,C=CCNC(=O)c1sc(SC)cc1-c1ccc(Cl)cc1,7.4%

row,SMILES,inhibition
1,O=C(CSCc1ccc([N+](=O)[O-])cc1)NCCSCc1ccccc1,-4.8%
2,COc1ccc(CCNC(=O)CSc2nnc(-c3cccc(F)c3)o2)cc1OC,2.3%
3,CCCCCCOC(=O)NCC(O)c1ccccc1 (stereo unspecified),61.8% (active)
4,COc1cc(/C=N\NC(=O)C2C(=O)NCC2c2ccccc2)cc(OC)c1O (stereo unspecified),2%
5,Nc1c(-c2cccc(Cl)c2)cnn1-c1cccc([N+](=O)[O-])c1,14.9%
6,Cc1ccc(SCC(=O)NC(=O)NCc2ccco2)c(C)c1,1.6%
7,O=c1c2ccccc2nc2n1C(CSc1ccc(Cl)cc1)CN2 (stereo unspecified),-15.2%
8,COc1cccc(/C=N/NC(=O)c2cccc([N+](=O)[O-])c2)c1OS(=O)(=O)c1ccc(C)cc1,-0.8%
9,O=C(CN1CCCCCC1)Nc1ccc(Br)cc1Br,12.8%
10,Cc1ccc(-c2csc(N(Cc3ccco3)C(=O)c3cccs3)n2)cc1,5.4%
11,FC(F)(F)c1cccc(-c2cc3ccccc3nc2N2CCCC2)c1,-10%
12,O=c1oc2c(Cl)cc(Cl)cc2cc1-c1nnc(Nc2ccccc2F)s1,5%
13,CC(=O)c1cn(CCCCCCCCCCn2cc(C(C)=O)c(=O)[nH]c2=O)c(=O)[nH]c1=O,6.8%
14,Cc1[nH]n(-c2ccccc2)c(=O)c1CCOC(=O)c1ccc(C(F)(F)F)cc1,-0.4%
15,Cc1ccccc1OCc1nnc(SCC(=O)N2c3ccccc3Sc3ccc(Cl)cc32)o1,-79.4%
16,Cc1ccc(-c2nc(C)sc2CC(=O)O)cc1,7.2%
17,C=CCOc1cccc(CNn2cn[nH]c2=S)c1,0.7%
18,Cc1ccc(NC(=S)NC2CCCC2)cc1,0.9%
19,C/C(=N/NC(=O)c1ccc(NC(=O)c2ccc(F)cc2)cc1)c1ccccc1,-18.2%
20,Cc1ccc(C)c(NC(=O)C2Cc3ccccc3CN2C(=O)OCc2ccccc2)c1 (stereo unspecified),26.6%
21,Cc1ccc(N2CCN(/N=C/c3cccs3)CC2)cc1,-35.9%
22,Cc1cc(C)cc(OCC(=O)Nc2nc3ccc([N+](=O)[O-])cc3s2)c1,-19.8%
23,O=C(CCc1ccc(S(=O)(=O)N2CCOCC2)cc1)Nc1ccc2ccccc2c1,-5%
24,COC(=O)C(C)Oc1ccc2c(-c3cccc([N+](=O)[O-])c3)cc(=O)oc2c1 (stereo unspecified),19.5%

row,SMILES,inhibition
1,CN1OC(COC(=O)c2ccc(Cl)cc2)CC1c1ccccc1 (stereo unspecified),6.5%
2,COc1cc(C(=S)N2CCOCC2)cc(OC)c1OC(=O)c1cc([N+](=O)[O-])c(C)c([N+](=O)[O-])c1,-7.7%
3,O=C(Nc1ccc(-n2ccnc2P(=O)(O)c2ccccc2)cc1)c1ccccc1Br,-15.1%
4,COc1ccc(-c2nnc(SCC(=O)NC3CCCCC3)o2)cc1OC,30.5% (active)
5,Nc1c(-c2ccc(F)cc2)cnc2ncnn12,21.9%
6,Cc1ccc(C(=O)N/C(=C/C=C/c2ccccc2)C(=O)NCc2ccco2)cc1,19.4%
7,Cc1ccc(NC(=S)Nc2ncccc2C)c(C)c1,-17.2%
8,O=C(Cc1ccccc1)N/N=C/c1ccc(Cl)cc1Cl,0.1%
9,CSCc1cc(N2CCOCC2)nc(SCc2ccc(Cl)cc2Cl)n1,3.4%
10,Cc1c(Nc2cc(N3CCCC(C)C3)c3nonc3c2[N+](=O)[O-])c(=O)n(-c2ccccc2)n1C (stereo unspecified),3.1%
11,COc1cc(C2CC(=O)c3cnc(NC(C)=O)nc3C2)cc(OC)c1OC (stereo unspecified),-1.6%
12,C=CCn1c(Oc2ccc(C(=O)OC)cc2)nc2c1c(=O)n(C)c(=O)n2C,13.6%
13,CC(Oc1ccc(F)cc1F)C(=O)/C=C/N(C)C (stereo unspecified),-4.4%
14,Cc1ccc(-c2nnc(C)c(N3CC(C)OC(C)C3)n2)cc1 (stereo unspecified),9.5%
15,CC(C)CC(=O)N1CCC(O)(CS(=O)(=O)Cc2ccccc2)CC1,34.4%
16,COc1ccc([N+](=O)[O-])cc1NC(=O)CCc1ccccc1,9.1%
17,CCn1c(SC)nc(O)c(C(c2ccc(OC)c(O)c2)c2c(O)nc(SC)n(CC)c2=O)c1=O,10.2%
18,CCC(=O)OCc1c(C(F)(F)F)nn(C)c1Oc1cccc(C(F)(F)F)c1,-4%
19,Oc1ccccc1/C=N/n1c(-c2cccs2)n[nH]c1=S,-11.3%
20,CC(C)c1ccc(/C=C/C(=O)NNC(=O)c2cccnc2)cc1,1.1%
21,CSc1ccccc1-c1nnc(-c2ccc(Cl)cc2)o1,-9.7%
22,CCC(C)n1c(-c2cc(OC)c(OC)c(OC)c2)nc2nc3ccccc3nc21 (stereo unspecified),-3.2%
23,CCOC(=O)NNC(=O)c1ccc(Cl)cc1,18%
24,N#C/C(=C(/O)Cc1cccc2ccccc12)c1nc2ccccc2s1,18.2%
